Source: PubChem
12-hLO inh = 12-hLO (ALOX12) enzyme inhibition. purified 12-hLO, xylenol orange hydroperoxide absorbance. Potency, µM (highest dose often 57.1 µM), for inactives: top-dose activity change, negative = inhibition, usual class: inhibitors. AID 1452. 150,000 tested, 0.12% active. P18054; note: potency is the fitted concentration of half-maximal effect; nearly all actives have a fitted effect of over 55% in size
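Purified human 12hLO (150 nM), preincubated 15 min with compound, then 40 uM arachidonic acid for 30 min, room temperature, Hepes pH 7.0 with 0.01% Triton X-100. Hydroperoxide detected by ferrous iron/xylenol orange; 573/405 nm absorbance ratio gives reaction progress.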
ALDH1A1 inh = inhibitors of human aldehyde dehydrogenase 1A1 | Purified ALDH1A1, NADH fluorescence, propionaldehyde substrate | P00352 | Potency, µM (highest dose often 75.3 µM), inactives show at the top dose activity, negative = inhibition, hits mostly inhibitors | 220,000 tested, 7.3% active; active = well fitted inhibition curve with a large enough effect, not every such curve was filed as active; inconclusive = small, poorly fitted or top-dose-only effect, or another doubt; inactive = no such curve, though single readings can be large or run the other way;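 note: potency is the fitted concentration of half-maximal effect; plate controls were no enzyme wells and a reference inhibitor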
Target sequence (P00352 whole entry, looked up): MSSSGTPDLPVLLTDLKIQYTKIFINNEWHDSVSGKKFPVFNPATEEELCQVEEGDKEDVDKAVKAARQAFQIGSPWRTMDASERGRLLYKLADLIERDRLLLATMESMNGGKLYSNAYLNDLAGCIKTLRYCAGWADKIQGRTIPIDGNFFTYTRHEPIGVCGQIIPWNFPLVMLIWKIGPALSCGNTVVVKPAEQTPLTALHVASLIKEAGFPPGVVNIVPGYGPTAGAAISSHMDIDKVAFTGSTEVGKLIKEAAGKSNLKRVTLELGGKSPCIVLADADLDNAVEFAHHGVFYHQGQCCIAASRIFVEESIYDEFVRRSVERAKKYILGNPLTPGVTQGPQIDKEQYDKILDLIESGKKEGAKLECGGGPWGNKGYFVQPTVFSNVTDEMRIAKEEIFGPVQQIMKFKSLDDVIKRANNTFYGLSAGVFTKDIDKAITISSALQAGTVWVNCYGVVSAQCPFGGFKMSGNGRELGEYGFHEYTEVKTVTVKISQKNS
HPGD inh = inhibitors of human 15-hydroxyprostaglandin dehydrogenase (HPGD). P15428. 150,000 tested, 4.3% active. purified HPGD, NADH fluorescence kinetic, PGE2 substrate. Potency, µM, for inactives: at the highest dose activity change, negative = inhibition, usual class: inhibitors. AID 894; active = well fitted inhibition curve with a large enough effect, not every such curve was filed as active; inconclusive = small, poorly fitted or top-dose-only effect, or another doubt; inactive = no such curve, though single readings can be large or run the other way; note: potency is the fitted concentration of half-maximal effect
Target sequence (P15428 whole entry, looked up): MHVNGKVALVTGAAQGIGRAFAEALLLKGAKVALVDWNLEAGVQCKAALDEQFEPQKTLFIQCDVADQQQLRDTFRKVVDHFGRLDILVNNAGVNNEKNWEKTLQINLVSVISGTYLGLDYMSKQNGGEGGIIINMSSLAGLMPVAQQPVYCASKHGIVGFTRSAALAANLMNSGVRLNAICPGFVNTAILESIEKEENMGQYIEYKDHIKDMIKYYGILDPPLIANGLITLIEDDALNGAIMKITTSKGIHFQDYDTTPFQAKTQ
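20 nM HPGD preincubated 15 min at room temperature with compound in 50 mM Tris-HCl pH 8, 0.01% Tween 20. Started with 1 mM NAD+ and 30 uM prostaglandin E2; NADH fluorescence (360/450 nm) read 5 times over 30-s intervals, last minus first.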
PNC inhibitor = inhibitors of perinucleolar compartment assembly | PC3M PTB-GFP, PNC prevalence imaging, 16 h; active compounds read low | activity change (PNC), negative = inhibition, % at 10 µM | 140,000 tested, 3.1% active | AID 2417;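 active = readout at or below -70, meaning at least 70% loss of cells showing the perinucleolar compartment, a nuclear body marking cancer cells; inconclusive = readout between -30 and a set limit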;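 note: plate controls were DMSO wells for no effect and camptothecin positive control wells for full effect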
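PC3M cells stably expressing PTB-GFP, 750–1000 cells/well, treated 16 h at 37 °C with compound (23 nl of library stock), in duplicate. After paraformaldehyde fixation and Hoechst stain, imaged at 20x; PNC prevalence scored by image analysis.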
aGal spleen mod = alpha-galactosidase A (human) modulation; human spleen homogenate, 4MU-alpha-Gal fluorescence, 40 min; Potency, µM (series often up to 80 µM), for the others: at the highest dose activity change, negative = inhibition, actives largely listed as inhibitors; 240,000 tested, 0.008% active; AID 2107;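 note: potency is the fitted concentration of half-maximal effect; 0% = enzyme with vehicle and -100% = no enzyme basal signal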
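Spleen homogenate 1 ug + cpd (titration) + 4-MU-alpha-D-galactopyranoside 1 mM; 37C 40 min; 50 mM citrate/phosphate pH 5.0, 0.01% Tween-20; stop pH 10; fluorescence 365/440; AC50 via Hill.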
GLA inh pH 4.5 = blocks human alpha-galactosidase A at pH 4.5 | P06280 | purified enzyme, 4-MU-alpha-Gal fluorescence, pH 4.5 | activity change, negative = inhibition, % at 105 µM | 230,000 tested, under 10 active | AID 1467;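 note: 0% = full activity with enzyme and -100% = basal without enzyme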
Active calls of the source: *; ? = inconclusive; · = no result given; [ ] = another dose, or the depositor's remark. Sampled rows, rich in hits. Any-hit rate of the full collection: about 10%. Unless noted, calls come from the whole dose curve; as a rule, active = well fitted curve in the direction sought with a large enough effect; inconclusive = small, poorly fitted or top-dose-only effect, or another doubt; inactive = no such curve, though single readings can be large; an effect the other way counts as inactive or inconclusive. Unless noted, % is set by controls: 0 for no effect and ±100 for the full control effect.

SMILES | 12-hLO inh | ALDH1A1 inh | HPGD inh | PNC inhibitor | aGal spleen mod | GLA inh pH 4.5
CCCC[C@H](NC(=O)[C@H](CC(C)C)NC(=O)CNC(=O)[C@@H](NC(=O)[C@H](Cc1ccccc1)NC(=O)[C@H](CO)NC(=O)[C@@H](N)CC(=O)O)C(C)C)C(N)=O | · | · | · | · | 13.0% | ·
Cc1ccc2cc(CCNC(=O)Cc3cccs3)c(=O)[nH]c2c1 | 0.1% | ? | -29.0% | 9.1 | -0.3% | 0.8
Cc1nn(-c2nnc(NC3CCCCC3)nn2)c(C)c1Br | -3.8% | 14.1µM* | 15.8µM* | -8.8 | 2.8% | -2.6
Cn1ccnc1SCC(=O)c1cc2ccccc2o1 | -18.6% | 20µM* | -20.5% | ? | -0.5% | 0.8
CN(C)c1nc(NS(=O)(=O)c2ccc(Cl)cc2)nc(N(C)C)n1 | -0.8% | 2.5% | -2.0% | -120.5* | 2.9% | 0.3
Cc1cc(C(=O)CSc2nnnn2C)c(C)n1Cc1ccco1 | · | 28.2µM* | · | · | -8.0% | 4.3
Cc1c(C=O)c2ccccn2c1C(=O)c1ccc(Cl)c([N+](=O)[O-])c1 | · | 2.82µM* | · | · | -9.8% | 0.5
S=c1nc(Cc2ccc(Cl)cc2)[nH]c2ccccc12 | · | -0.2% | · | · | 3.7% | -0.1
Cc1cc(/C=C2/SC(=S)N(c3ccc([N+](=O)[O-])cc3)C2=O)c(C)n1-c1cccnc1 | -7.8% | 1.26µM* | ? | 38.7 | -4.6% | -11.0
COCCNC(=O)CN1CCCCCC1 | · | ? | · | · | 2.7% | 9.9
O=C(C1CCN(C2CC(=O)N(c3cccc(Cl)c3)C2=O)CC1)N1CCCCCC1 (centres undefined) | -2.1% | 20µM* | -10.3% | -24.5 | -4.3% | -4.5
Cc1cnc(CNc2ncnc3ccc(-c4ccccc4C#N)cc23)cn1 | -1.9% | -8.7% | -17.1% | · | 4.9% | -6.3
CC(C)NC[C@@H](O)COc1ccc(CCOCC2CC2)cc1 | -2.0% | -6.3% | -4.1% | · | -4.5% | 5.0
O=C(CN1C(=O)CSc2ccccc21)NC1CCCC1 | -3.4% | -10.3% | · | ? | 3.4% | -4.1
O=C(NCCN1CCOCC1)C1(C(F)(F)F)CC(CCCO)CCCO1 (centres undefined) | · | · | · | · | -12.1% | ·
O=C(Nc1cc(S(=O)(=O)N2CCOCC2)ccc1N1CCCC1)c1ccc2c(c1)S(=O)(=O)c1ccccc1C2=O | · | 2.24µM* | · | · | 4.4% | -2.1
Cn1cccc1C(=O)NC(=O)COC(=O)c1ccc(O)cc1 | 4.6% | 3.16µM* | -18.7% | 24.6 | 11.6% | -7.6
FC(F)Sc1ccc(N=C2NN=C(c3ccc4c(c3)OCCO4)CS2)cc1 | -19.5% | ? | -8.4% | 21.3 | -4.2% | 1.7
O=C(OCc1nnc(-c2ccccc2)o1)C1CC(=O)N(Cc2ccco2)C1 (centres undefined) | · | 15µM* | · | · | 6.2% | 7.2
CC(=C1C(=O)c2ccccc2C1=O)N1CCN(c2ccc(F)cc2)CC1 | · | 17.8µM* | · | · | -7.9% | 0.3
CCC(=O)OCC(=O)C1(OC(=O)CC)C(C)CC2C3C(Cl)CC4=CC(=O)C=C[C@@]4(C)C3C(O)C[C@@]21C (some centres undefined) | -0.3% | ? | -14.3% | · | 3.5% | -8.2
O=[N+]([O-])c1ccc(N2CCSCC2)cc1 | · | ? | · | · | 0.5% | -0.5
COc1ccc(C2CC(=O)Oc3c2c(=O)n(C)c2ccccc32)c(OC)c1OC (centres undefined) | · | -1.4% | · | · | -8.0% | 11.4
CN(C)S(=O)(=O)c1cccc(NC(=O)COC(=O)/C=C/c2ccc(Br)o2)c1 | · | 8.91µM* | · | · | -1.7% | 0.0
COc1ccc(N)cc1-n1c(C)ccc1C | · | 14.1µM* | · | · | -11.4% | -0.3
SMILES | 12-hLO inh | ALDH1A1 inh | HPGD inh | PNC inhibitor | aGal spleen mod | GLA inh pH 4.5
O=C(NC(=S)NNS(=O)(=O)c1ccccc1)c1ccccc1[N+](=O)[O-] | -4.0% | 27.9% | 20µM* | 13.3 | -0.3% | -4.1
COc1cccc(C2CC(c3ccccc3OC)n3ncnc3N2)c1 (centres undefined) | 3.7% | 14.4% | -15.0% | 3.3 | -3.9% | -0.3
COC(=O)NC(c1cccc(F)c1)C(C(C)=O)C(=O)OC (centres undefined) | · | 2.7%[13.5 µM] | · | · | -3.3%[17.5 µM] | ·
CC(C)C(Nc1ncnc2c1oc1ccccc12)C(=O)O (centres undefined) | · | 7.4% | · | · | -10.4% | 0.4
CC(C)Oc1ccc(CNC(=O)CC(c2ccccc2)c2cc(Cl)ccc2O)cc1 (centres undefined) | -10.8% | -1.2% | -19.6% | 71.1 | -5.7% | -10.5
N#CC1=C(N)Oc2cc(N)ccc2C1c1ccc(F)cc1 (centres undefined) | -9.9% | -13.3% | -19.6% | ? | -0.5% | -6.6
CC[C@H](C)[C@H](N)C(=O)N[C@H](C(=O)N[C@@H](CO)C(=O)N[C@@H](C)C(=O)N[C@H](C(=O)N[C@H](C(=O)NCC(=O)N[C@H](C(=O)N[C@@H](CC(C)C)C(=O)O)[C@@H](C)CC)C(C)C)C(C)C)[C@@H](C)CC | · | · | · | · | -5.3% | ·
COC(=O)NC(c1cccc(C)c1)[C@]1(C(C)=O)CCCC1=O (some centres undefined) | · | 0.6%[13.5 µM] | · | · | -15.0%[17.5 µM] | ·
Cc1cccc(NC(=O)CSc2ccc(-c3ccco3)nn2)c1C | 0.4% | 23.8µM* | -16.5% | 4.0 | 0.5% | 1.0
Cc1nn(CCC(=O)NNC(=S)Nc2ccc(Cl)cc2)c(C)c1[N+](=O)[O-] | 1.4% | 22.4µM* | -20.0% | 115.5 | 2.7% | 5.3
O=C(NCc1cccs1)C12CC3CC(CC(C3)C1)C2 | · | -4.5% | · | · | 5.4% | 1.6
C=CC[n+]1ccc(/C=C2\C=Cc3cc(C)ccc3N2CC)c2ccccc21 | · | ? | · | · | -3.6% | -0.3
CCc1cc(/C(Cc2ccccn2)=N\Nc2ccccc2)c(O)cc1O | · | 7.94µM* | · | · | -3.1% | -16.5
COc1ccc(-n2c(SCc3nnc(-c4ccccc4)o3)nnc2-c2ccccc2)cc1 | -8.9% | -2.5% | -8.7% | 49.2 | -11.0% | -17.9
COC(=O)c1sccc1NC(=O)CSc1ccccc1NS(=O)(=O)c1ccc(Cl)cc1 | -9.5% | 12.6µM* | -16.2% | -26.1 | -9.4% | -12.0
Cc1ccccc1OCC(=O)N(Cc1ccc(N(C)C)cc1)C1CCS(=O)(=O)C1 (centres undefined) | 3.9% | 11.2µM* | -3.1% | -10.2 | -8.7% | 7.2
CNC(=O)/C(C#N)=C/c1ccc(-c2ccc(OC)cc2[N+](=O)[O-])o1 | -4.1% | 0.3% | 7.08µM* | 14.6 | 6.9% | 4.6
O=[N+]([O-])c1ccc(N2CCCCC2)cc1N1CCOCC1 | 3.5% | 0.7% | -15.4% | 2.4 | -8.8% | -3.1
O=S(=O)(C/C(=C/CO)S(=O)(=O)c1ccccc1)c1ccccc1 | -0.7% | 12.6µM* | -5.3% | -94.8* | 5.3% | 0.6
NS(=O)(=O)c1ccc(CCNC(=O)NC2(C(F)(F)F)Oc3ccccc3O2)cc1 | -1.4% | 7.7% | -11.8% | -100.0* | 6.7% | -2.4
CC1CCCCN1c1nc2nonc2nc1N1CCCCC1C (centres undefined) | 2.9% | 2.24µM* | -14.4% | ? | -1.3% | 0.9
O=C(Cc1ccccc1)NCCSCc1ccc(Cl)cc1 | -6.5% | ? | 31.6µM* | -6.7 | -8.2% | -16.1
O=C(C1CC(c2ccc(F)cc2)=NO1)N1CCc2ccccc2C1 (centres undefined) | -7.3% | -9.7% | 20µM* | 27.6 | -0.6% | -7.2
